Screening results deposited in PubChem by National Center for Advancing Translational Sciences (NCATS).
Sampled rows, rich in hits. Any-hit rate of the full collection: about 9.3%.
Rab9 promoter act – Rab9 promoter activation | AID 485297 | 2.8% of 320,000 active | Potency, µM (top dose mostly 9.22 µM), without a hit: at the highest dose activation, negative = inhibition, usual class: activators | Huh7 Rab9 promoter-luciferase reporter, luminescence, 24 h; further: % of control where 0% means no effect; nearly all actives have a fitted effect of over 60% in size
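Luciferase signal after 10 min detection reagent at ambient indicates Rab9 promoter upregulation; stably transfected Huh7 cells were treated 24 h with compound in DMSO at 37 °C, 5% CO2.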
FLuc counter – counter-screen for miR-21 project: firefly luciferase inhibitors or activators; P08659; purified FLuc, Km substrates, luminescence inhibition; Potency, µM (highest dose often 57.5 µM), for the others: top-dose activity change, negative = inhibition, most hits filed as inhibitors; 6.9% of 360,000 active;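 further: plate controls were vehicle for no effect and reference inhibitor for full effect; nearly all actives have a fitted effect of over 55% in size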
Target sequence (P08659 whole entry, looked up): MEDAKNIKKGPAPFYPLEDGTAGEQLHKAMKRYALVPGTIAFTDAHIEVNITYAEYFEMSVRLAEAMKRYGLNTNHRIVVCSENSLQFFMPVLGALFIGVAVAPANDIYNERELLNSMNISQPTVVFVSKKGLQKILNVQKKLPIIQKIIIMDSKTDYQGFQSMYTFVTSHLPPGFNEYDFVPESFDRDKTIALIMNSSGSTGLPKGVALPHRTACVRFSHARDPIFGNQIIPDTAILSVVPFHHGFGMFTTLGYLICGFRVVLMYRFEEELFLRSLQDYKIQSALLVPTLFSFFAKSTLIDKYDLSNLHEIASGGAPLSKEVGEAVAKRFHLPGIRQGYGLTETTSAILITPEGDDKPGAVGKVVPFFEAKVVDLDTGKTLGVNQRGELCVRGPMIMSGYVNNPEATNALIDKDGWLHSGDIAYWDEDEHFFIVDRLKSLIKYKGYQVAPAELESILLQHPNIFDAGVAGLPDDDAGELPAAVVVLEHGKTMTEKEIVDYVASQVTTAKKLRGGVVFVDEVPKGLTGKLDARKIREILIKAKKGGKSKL
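Purified P. pyralis luciferase (10nM final) with 10uM D-luciferin and 10uM ATP (Km levels) in 50mM Tris acetate pH 7.5, 10mM Mg acetate, 0.01% Tween-20, 0.05% BSA; qHTS 6-point titration, ~60 µM downward; luminescence read.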
NPC1 prom act – activates the NPC1 promoter. Huh7 NPC1 promoter luciferase reporter, 24 h. Potency, µM (series often up to 9.22 µM), for inactives: at the top dose activation, usual class: activators. 2.4% of 320,000 active; further: % of control where 0% means no effect; nearly all actives have a fitted effect of over 60% in size
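Compounds in DMSO were transferred onto Huh7 NPC1-luciferase reporter cells pre-incubated 2 h; after 24 h at 37 °C, Amplite reagent was dispensed and luminescence recorded 10 min later.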
ELG1 repair inh – inhibitors of ELG1-dependent DNA repair in HEK293T cells | HEK293T ELG1-luciferase reporter, luminescence, 16 h; DNA damage induced by 5-fluorouridine | Potency, µM (doses to about 46.1 µM), inactives show top-dose activity change, negative = inhibition, actives largely listed as inhibitors | 2.3% of 330,000 active | AID 504467; further: on the % scale 0 is the no-effect control and ±100 the full control effect; nearly all actives have a fitted effect of over 55% in size
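Cells (2,000 per well) received 5-fluorouridine plus test compound or DMSO and were incubated 16 hr at 37 °C, 5% CO2. Luciferase activity was read by luminescence 30 min after ONE-Glo addition; signal suppression marked inhibition of damage-induced ELG1 function.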
ELG1 genotox – induces genotoxicity in HEK293T cells with luciferase-tagged ELG1. HEK293T ELG1-luciferase reporter, luminescence, 16 h. Potency, µM (doses to about 46 µM), inactives show at the top dose activity change, positive = activation, most hits filed as activators. 1.3% of 330,000 active. AID 504466; further: % of control where 0% means no effect; nearly all actives have a fitted effect of over 60% in size
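DMSO vehicle served as control against compound-treated ELG1-luciferase HEK293T cells; exposure lasted 16 hr at 37 °C and 5% CO2, followed by ONE-Glo luminescence detection after 30 min.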
SMN2 splice enh – increases expression of the SMN2 splice variant. HEK293 SMN2-luciferase splicing reporter, luminescence, 30-36 h. Potency, µM (highest dose often 46.1 µM), for the others: at the highest dose activity change, positive = activation, actives largely listed as activators. 2.8% of 210,000 active; further: % of control where 0% means no effect; nearly all actives have a fitted effect of over 55% in size
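qHTS luciferase splicing reporter: luminescence rises when SMN2 exon 7 is included in transfected HEK293 cells. Compound exposure lasted 30-36 h at 37C, with 4.5 mM final sodium butyrate as control, followed by a ONE-Glo read.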
Active calls of the source: *. The call rests on the fitted dose curve; in most records, active means well fitted curve in the direction sought with a large enough effect; inconclusive means small, poorly fitted or top-dose-only effect, or another doubt; inactive means no such curve, though single readings can be large; an effect the other way counts as inactive or inconclusive. Potency means the concentration at half of the fitted maximal effect.

What do the screens show for `CC(C)CNC(=O)c1cccc(Cn2cc(Cl)cn2)c1`?
Rab9 promoter act: 1.5%; FLuc counter: -1.4%; NPC1 prom act: -0.4%; ELG1 repair inh: -3.4%; ELG1 genotox: -2.1%; SMN2 splice enh: -2.8%

How did CCc1c(C(=O)Nc2ccccc2)c(C)[nH]c(=S)c1C#N do in these assays?
Rab9 promoter act: 2.0%; FLuc counter: -4.2%; NPC1 prom act: -0.4%; ELG1 repair inh: -4.8%; ELG1 genotox: -0.5%; SMN2 splice enh: -2.9%

Results for Cc1ccc(-c2nc3n(n2)C(c2ccccc2C)C=C(c2ccc(Cl)cc2)N3)cc1 (stereo unspecified) ?
FLuc counter: 0.8%; SMN2 splice enh: 17.0%

What do the screens show for `Cc1cc(C(=O)NC(C)c2ccc3c(c2)OCO3)cs1` (stereo unspecified)?
Rab9 promoter act: 0.9%; FLuc counter: 0.5%; NPC1 prom act: 11.4%; ELG1 repair inh: 20.8%; ELG1 genotox: -4.0%; SMN2 splice enh: -19.2%

What do the screens show for `O=C(NCc1ccccc1)C(c1ccc(F)cc1)N(Cc1cccs1)C(=O)c1cnccn1` (stereo unspecified)?
Rab9 promoter act: 0.1%; FLuc counter: 0.6%; NPC1 prom act: -3.5%; ELG1 repair inh: 13µM*; ELG1 genotox: -2.6%; SMN2 splice enh: 7.0%

Results for Cc1c(N=Cc2c(O)n(Cc3ccco3)c(=O)c3ccccc23)c(=O)n(-c2ccccc2)n1C ?
Rab9 promoter act: -3.9%; FLuc counter: 1.7%; NPC1 prom act: -5.1%; ELG1 repair inh: 23.1µM*; ELG1 genotox: -8.2%; SMN2 splice enh: -27.2%

What do the screens show for `CC1CCCCC1NC(=O)COC(=O)COc1ccc(Cl)cc1` (stereo unspecified)?
Rab9 promoter act: 2.9%; FLuc counter: 2.0%; NPC1 prom act: 1.2%; ELG1 repair inh: -1.6%; ELG1 genotox: 1.0%; SMN2 splice enh: 3.9%

How did Cc1ccc(-c2cc(-c3ccc(C)cc3O)[nH]n2)cc1 do in these assays?
Rab9 promoter act: 0.891µM*; FLuc counter: 2.39µM*; NPC1 prom act: 0.708µM*; ELG1 repair inh: inconclusive; ELG1 genotox: inconclusive

How did CC(C)(C)NC(=O)C[C@H]1C[C@H](C(=O)N2CCCCC2)[C@@]2(CCc3ccccc3)c3[nH]c4ccc(Cl)cc4c3CCN2C1=O do in these assays?
ELG1 repair inh: -8.2%; ELG1 genotox: -10.6%

What do the screens show for `Cc1ccc(N/C=C/C(=O)c2ccccc2)cc1Br`?
Rab9 promoter act: 3.16µM*; FLuc counter: 0.601µM*; NPC1 prom act: 3.98µM*; ELG1 repair inh: inconclusive; ELG1 genotox: inconclusive

Results for Cn1c(C(=O)O)c(CC(=O)Nc2ccc3c(c2)OCCO3)c2ccccc21 ?
Rab9 promoter act: 4.6%; FLuc counter: 19µM*; NPC1 prom act: -0.6%; ELG1 repair inh: inconclusive; ELG1 genotox: inconclusive; SMN2 splice enh: -35.0%

How did CN(C)c1ccc(/C=N/Nc2cccc(C(=O)O)c2)cc1 do in these assays?
Rab9 promoter act: 10µM*; FLuc counter: 0.0757µM*; NPC1 prom act: inconclusive; ELG1 repair inh: inconclusive; ELG1 genotox: inconclusive

How did COc1ccc(-n2nc(C(=O)NCC(=O)N3CCN(c4ccccc4F)CC3)c3ccccc3c2=O)cc1 do in these assays?
Rab9 promoter act: inconclusive; FLuc counter: 0.338µM*; NPC1 prom act: inconclusive; ELG1 repair inh: inconclusive; ELG1 genotox: 7.3%

What do the screens show for `O=C(COC(=O)COc1ccc(Cl)cc1)Nc1ccc2c(c1)OCCO2`?
Rab9 promoter act: -2.5%; FLuc counter: -0.6%; NPC1 prom act: -0.4%; ELG1 repair inh: inconclusive; ELG1 genotox: -3.8%

How did Cc1ccc(S(=O)(=O)/N=C2\SC(CC(=O)Nc3ccc(F)cc3)C(=O)N2c2ccccc2)cc1 (stereo unspecified) do in these assays?
Rab9 promoter act: -0.3%; FLuc counter: -7.2%; NPC1 prom act: 0.2%; ELG1 repair inh: 12.4%; ELG1 genotox: 1.7%; SMN2 splice enh: 7.5%
